Only some compounds are listed: those with a hit (about 1.2% of all), similar ones and a draw of the others.
PrP 5UTR inh – suppresses PrP 5' UTR mRNA reporter expression | cell-based PrP 5' UTR mRNA reporter, plate reader | inhibition, % (no concentration beside the values) | 340,000 tested, 0.35% active | AID 488862; in the data active = inhibition above about 52%; note: 0 = median of the neutral control wells
TcdB inh – TcdB glycohydrolase inhibition | P18177 | TcdB glycohydrolase enzymatic assay, plate reader | inhibition, % at 9.99 µM | 350,000 tested, 0.24% active; in the data active = inhibition above about 10%
RN4220 kill – kills Staphylococcus aureus RN4220 | S. aureus RN4220 growth, OD600, 16 h | inhibition, % (test concentration not listed) | 330,000 tested, 0.33% active | AID 1259311; in the data active = inhibition above about 85%;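 note: plate controls were untreated cells for no effect and reference antibiotic for full effect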
PfHsp40 yeast – restores yeast growth despite PfHsp40 toxicity; growth rescue, % at 12.5 µM; 340,000 tested, 0.68% active; S. cerevisiae expressing PfHsp40, growth rescue, ATP luminescence; AID 504582; in the data active = growth rescue above about 28%, passing the limit was not always enough;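 note: yeast W303a lacking pdr1 and pdr3 grown in galactose medium; growth measured after three days at 30 °C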
ugtP null kill – kills S. aureus RN4220 lacking UgtP | S. aureus RN4220 ugtP deletion, OD600 growth, 16 h | growth inhibition, % (no concentration beside the values) | 330,000 tested, 0.54% active | AID 1259309; in the data active = growth inhibition above about 68%;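 note: plate controls were untreated wells for no effect and antibiotic for full effect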
Active calls of the source: *; · = no result shown; ! = not active in a repeat.

SMILES	PrP 5UTR inh	TcdB inh	RN4220 kill	PfHsp40 yeast	ugtP null kill
COCC(=O)Nc1ccc2c(c1)C(=O)N(C)C[C@H](OC)[C@H](C)CN(C(=O)c1cccnc1)[C@@H](C)CO2	·	-1	·	·	·
CCCN1C[C@@H](C)[C@@H](OC)CN(C)C(=O)c2cc(NC(=O)c3ccccc3)ccc2OC[C@@H]1C	·	-1	·	·	·
Cc1cc(C2C(=O)C(C(=O)c3ccc(Cl)cc3)C(=O)CC2(C)C)on1 (stereo not drawn)	-19	·	1	5	5
CC(=NNC(=O)c1cccc([N+](=O)[O-])c1)c1cccs1	·	·	5	·	-2
COc1ccc(-c2nnc(SCc3cc(C)cc(C)c3)o2)cc1	-15	·	11	1	94*
CCCCOc1ccc(C(=O)NNC(=S)NC(=O)CC)cc1	28	·	94*	61*	98*
COc1ccc(NC(=O)/C(C#N)=C\c2ccc(N3CCOCC3)o2)cc1	-43	0	-1	-1	-8
Cc1ccc(S(=O)(=O)Nc2ccc(O)c3ncccc23)cc1	-18	-6	5	188*	-2
O=[N+]([O-])c1ccc2c(c1)C(=NO)c1ccccc1-2	·	·	13	·	97*
Cc1ccc(C(C)NC(=O)c2cc(C)oc2C)cc1 (stereo not drawn)	-21	·	3	48*	-2
O=Cc1ccc(-c2ccc(F)cc2)o1	-11	0	-1	-1	5
CCc1nc(SCc2nc3ccccc3[nH]2)c2oc3ccccc3c2n1	-22	·	11	41*	8
CCc1ccc(NSc2ccccc2[N+](=O)[O-])cc1	-6	1	21	46*	9
OCCNc1ncnc2c1c(-c1ccccc1)c(-c1ccccc1)n2Cc1ccco1	11	·	0	0	10
O=C(O)c1ccc(C=NNC(=O)c2cccc3ccccc23)cc1	36	0	·	-1	·
O=C(Nc1ccccc1)ON=C1c2ccccc2-c2ccccc21	-23	2	-6	5	-1
Cc1cccc2[nH]c3c(N4CC=C(c5ccc(F)cc5)CC4)ncnc3c12	·	1	73	·	89*
O=C(N[C@@H]1CC[C@H](CC(=O)N2CCc3ccccc3C2)O[C@H]1CO)C1CCC1	·	0	·	·	·
Cc1nc2ccc(NC(=O)COc3cccc(F)c3)cc2s1	-8	3	9	242*	-5
O=C(/C=C/c1ccco1)c1cccc([N+](=O)[O-])c1	5	2	13	27*	5
O=C(Nc1cccc(-c2ccc(N3CCCCC3)nn2)c1)c1ccc(Br)o1	-73	2	8	13	-15
O=C(COC(=O)CCCNC(=O)c1ccc(Cl)cc1)Nc1cc(Cl)c(Cl)cc1Cl	-16	·	4	-2	10
O=C(NCc1ccc2c(c1)OCO2)c1ccccc1	-31	1	4	0	16
CCCCCCN1N=C(C)C(C(=O)c2ccc(Cl)cc2)C1=O (stereo not drawn)	-10	·	16	519*	4
CCN1C(=O)/C(=C2\C=Cc3cc(C)ccc3N2CC)OC1=S	-15	·	·	1	·
SMILES	PrP 5UTR inh	TcdB inh	RN4220 kill	PfHsp40 yeast	ugtP null kill
O=C(C[C@H]1CC[C@H]2[C@@H](COC[C@H](O)CN2C(=O)Nc2ccc(Cl)c(Cl)c2)O1)NCc1ccncc1	·	13*	·	·	·
COc1ccc(NC(=S)NC(=O)/C=C/c2ccccc2)cc1	-21	2	-4	0	8
CCn1c(=O)c(C(=O)Nc2ccccc2)c(O)c2ccccc21	-23	-1	-5	1	6
COC(=O)C1=C(C)N(c2cc(C)cc(C)c2)/C(=C/c2ccc(O)cc2)C1=O	-16	3	89*	1	60
COc1ccc(/C=C/c2nc3ccccc3c(=O)n2-c2cccc(C(=O)O)c2)cc1	-8	0	92*	0	84
CCC(C)(C)c1ccc(OCCCC[n+]2cccc(C)c2C)c(C(C)(C)CC)c1	-3	10	101*	45*	100*
N#CCC(=O)NNC(=S)NC(=O)C(c1ccccc1)c1ccccc1	0	-1	8	21	-4
CC[C@H](C)[C@H]1CNC(=S)N1CC1CCN(CCCC2CCCC2)CC1	-12	13*	·	-1	·
CCCCCn1c(CN2CCN(C(=O)c3ccco3)CC2)nc2c1c(=O)n(C)c(=O)n2C	-17	3	-14	0	-7
O=C(/C=C/c1cccc(Cl)c1)c1ccc([N+](=O)[O-])o1	-27	2	·	-6	·
O=C(NN=Cc1ccccc1OCc1ccccc1)c1cccnc1	·	·	12	·	9
CC[C@@H](C)[C@@H]1CN([C@@H](C)CN2CCC[C@H]2CN2C(N)=NC[C@H]2CC(C)C)C(=N)N1CCc1ccc(Cl)c(Cl)c1	-4	-1	·	0	·
CCCOC(=O)c1c(-c2ccccc2)nc(CC)c(C(=O)SCC)c1CCC	7	2	-2	0	95*
O=C(Nc1cccc(C(F)(F)F)c1)Oc1ccc(Cl)c2cccnc12	-4	1	·	125*	·
CCc1csc(N2[C@H](C#N)[C@@H](c3ccc(-c4cccc(F)c4)cc3)[C@@H]2CO)n1	·	0	·	·	·
Cc1ccc(NC(=O)/C=C/c2cccc(C(F)(F)F)c2)cc1	-26	0	8	0	3
O=C(Nc1ccc(F)c(Cl)c1)Nc1csc2ccccc12	-15	0	100*	0	100*
O=C1CCCCc2cc(O)c(O)cc21	·	-3	·	·	·
O=C(NN=Cc1ccc(O)cc1)NC12CC3CC(CC(C3)C1)C2	·	·	11	·	-2
N#C[C@@H]1[C@@H](c2ccc(-c3cccc(F)c3)cc2)[C@@H](CO)N1S(=O)(=O)c1cccc(F)c1	·	-1	·	·	·
Cc1ccc(S(=O)(=O)N2C[C@@H](O)COC[C@H]3O[C@H](CC(=O)NCC4CCCCC4)CC[C@@H]32)cc1	·	0	·	·	·
COC(=O)c1c(NC(=S)NNS(=O)(=O)c2ccc(OC)cc2OC)sc2c1CCCCCC2	-3	1	-8	0	92*
COc1ccc(S(=O)(=O)Nc2cccc3c2O[C@@H](CN(C)Cc2ccccc2)[C@@H](C)CN([C@@H](C)CO)C3=O)cc1	·	1	·	·	·
Cc1ccccc1-c1cnc2c(c1)C(=O)N([C@@H](C)CO)C[C@@H](C)[C@H](CN(C)C(=O)c1ccc(F)cc1)O2	·	1	·	·	·
Cc1ccc(C)c(NC(=S)NNC(=O)c2csc3c2CCCC3)c1	-14	·	6	42*	21
Cc1nc2cc(C(=O)NCc3ccc4c(c3)OCO4)ccc2n1-c1ccc(Br)cc1	-15	0	-16	9	96*
CC(C)=CCc1c(-c2ccc(O)cc2O)oc2cc3c(c(O)c2c1=O)C=CC(C)(C)O3	·	·	96*	·	97*
Cn1ncc([N+](=O)[O-])c1C(=O)NCc1ccccc1	-27	3	-4	-1	-2
COc1cc(C(C[N+](=O)[O-])c2c(N)n(C)c(=O)n(C)c2=O)ccc1O (stereo not drawn)	3	2	1	-1	-15
O=C(c1ccc2c(c1)OCO2)N1CCC2(CC1)Oc1ccc(F)cc1C(=O)C21CC(c2cccnc2)=NO1 (stereo not drawn)	-2	1	4	1	-1
